GCN5L2 inh – blocks human GCN5L2 histone acetyltransferase. GCN5L2 HAT assay, ThioGlo1 CoA-SH fluorescence. Potency, µM (highest dose often 58.9 µM), inactives show at the highest dose activity change, negative = inhibition, hits mostly inhibitors. 390,000 compounds, 0.21% hits; also: potency is read from the fitted curve at half-maximal effect
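Fluorescence readout, Ex340nm/Em540nm: ThioGlo1 (50uM final) reacts with free CoA thiol released as 20nM GCN5L2 acetylates H3(1-25) peptide (75uM) using acetyl-CoA (70uM). Compound and enzyme sat 15 min beforehand; 20 min room-temperature reaction.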
GLS inh – inhibitors of human glutaminase (GLS); O94925; GLS enzymatic activity, qHTS titration; Potency, µM (series often up to 45.5 µM), inactives show at the top dose activity change, negative = inhibition, actives largely listed as inhibitors; 410,000 compounds, 0.21% hits; also: potency is read from the fitted curve at half-maximal effect
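Assay buffer: 45 mM KH2PO4 pH 8.2, 0.02% Tween-20. hKGA acts on L-glutamine (1 mM solution added); product glutamate is reported by an oxidase/peroxidase Amplex Red coupling, with fluorescence taken at baseline and 30 min.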
VDR inh – blocks the human vitamin D receptor; 400,000 compounds, 0.93% hits; VDR-SRC2-3 peptide fluorescence polarization, 2 h; P11473; AID 504847; Potency, µM, inactives show max response, negative = inhibition, most hits filed as inhibitors; also: potency is read from the fitted curve at half-maximal effect
Target sequence (P11473 whole entry, looked up): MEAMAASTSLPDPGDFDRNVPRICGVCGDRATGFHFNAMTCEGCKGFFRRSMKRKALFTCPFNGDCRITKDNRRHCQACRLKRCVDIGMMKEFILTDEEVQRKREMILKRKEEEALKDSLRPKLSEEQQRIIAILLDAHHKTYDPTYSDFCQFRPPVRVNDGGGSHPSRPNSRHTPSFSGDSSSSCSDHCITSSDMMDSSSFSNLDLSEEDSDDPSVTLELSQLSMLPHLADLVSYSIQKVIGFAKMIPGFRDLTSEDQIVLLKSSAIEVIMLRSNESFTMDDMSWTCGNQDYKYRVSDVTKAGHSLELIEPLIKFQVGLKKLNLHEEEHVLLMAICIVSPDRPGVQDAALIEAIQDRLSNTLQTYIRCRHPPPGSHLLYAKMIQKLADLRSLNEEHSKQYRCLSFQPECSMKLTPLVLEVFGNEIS
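FP read-out; VDR + SRC2-3 coactivator peptide; 23 nl compound by pintool; 2 h RT incubation; reagents held at 4 deg C, protected from light.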
PLK1 PBD block – blocks phosphopeptide binding to human PLK1 polo-box domain | 360,000 compounds, 2.8% hits | AID 720504 | Potency, µM, without a hit: max response, negative = inhibition, most hits filed as inhibitors | P53350 | Plk1 PBD binding of FITC phosphopeptide, fluorescence polarization; also: potency is read from the fitted curve at half-maximal effect; series mostly up to about 57 µM; nearly all actives have a fitted effect of over 65% in size
PI4K2A inh – blocks human PI4K2A kinase activity; 420,000 compounds, 0.13% hits; purified PI4K2A, ADP-Glo luminescence, 1 h; stronger effect = lower value; activity change, negative = inhibition, % at 76.9 µM; Q9BTU6; in the data active = activity change below about -50%; inconclusive = mostly about -30% to -49%;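 also: -100% = wells without enzyme as full effect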
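Compounds are screened against recombinant PI4K2A using PI as substrate and ATP, the latter dispensed at 300 microM. Reactions run one hour at ambient temperature before ADP-Glo detection; full inhibition defined by wells lacking enzyme.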
* = called active by the depositor; u = inconclusive; x = no result given; [ ] = dose if it differs, or a comment. Shown are actives, neighbours in structure and some others; about 3.1% of the full set was active somewhere. Unless noted, calls follow the shape of the dose curve; as a rule, active = well fitted curve in the direction sought with a large enough effect; inconclusive = small, poorly fitted or top-dose-only effect, or another doubt; inactive = no such curve, though single readings can be large; an effect the other way counts as inactive or inconclusive. Unless noted, % is scaled to controls: 0 for no effect and ±100 for the full control effect.

SMILES | GCN5L2 inh | GLS inh | VDR inh | PLK1 PBD block | PI4K2A inh
CO/N=C(\C(=O)NC1C(=O)N2C(C(=O)OCOC(=O)C(C)(C)C)=C(/C=C\c3scnc3C)CSC12)c1csc(N)n1 (centres undefined) | -14.9% | -7.5% | 35.5µM* | x | x
Cc1ccc(C(=O)N2CCc3ccccc32)cc1[N+](=O)[O-] | -14.9% | 16.1% | -10.2% | 29.9µM* | 3.0
CNS(=O)(=O)c1ccc(NC(=S)Nc2ccc3c(c2)OCO3)cc1 | -2.1% | u | -18.4% | 18.9µM* | -18.4
Cc1cccc(N2CCN(C(=S)c3ccc4c(c3)OCO4)CC2)c1 | x | -7.4% | 79.4µM* | 10.6µM* | -0.8
CCc1ccc([C@@H]2CC=C(C(=O)O)[C@H](c3ccc(Cl)cc3)N2S(=O)(=O)c2ccc(C)cc2)cc1 | u | 38.4% | -27.7% | u | 0.2
O=C(CSc1nc(-c2ccccc2)[nH]c1-c1ccc(F)cc1)NC1CCCC1 | -11.6% | -3.6% | -14.0% | x | -0.4
Cc1c(C(=O)NCCO)[n+](=O)c2ccccc2n1[O-] | -11.3% | 6.4% | -1.8% | x | 0.7
Cn1c(Sc2ccc(C(=O)O)cc2[N+](=O)[O-])nnc1-c1ccccc1 | -4.7% | -10.3% | 79.4µM* | 4.23µM* | 2.5
COc1ccc(C(=O)N2CCCC(N3CCN(c4ccccc4F)CC3)C2)c(OC)n1 (centres undefined) | -26.9% | 30.0% | u | 29.9µM* | -3.4
COc1cccc(C(=O)N2CCN(Cc3cn[nH]c3-c3ccc(F)cc3F)CC2)c1 | -12.7% | 2.6% | u | 29.9µM* | 3.0
Cc1ccc(C)c(NS(=O)(=O)c2cc3c(cc2Cl)NC(=O)CO3)c1 | -11.2% | 4.7% | 5.1% | x | 0.3
CC(=O)N1CCN(C(=O)CC2OC(=O)c3ccccc32)CC1 (centres undefined) | -5.6% | -7.5% | u | 26.7µM* | 10.6
Cc1onc(-c2ccc(Cl)cc2)c1-c1ccn(S(=O)(=O)c2ccccc2Cl)n1 | x | x | x | x | -7.2
COc1ccc(NC(=O)c2ccco2)cc1NC(=O)COc1ccccc1Cl | -0.9% | -12.0% | -2.8% | x | -7.8
c1nc(N2CCNCC2)c2cc(-c3ccoc3)ccc2n1 | -17.7% | x | -28.8% | x | x
Cc1cc(C(=O)CSc2nnnn2-c2ccc(O)cc2)c(C)n1C | -1.4% | 18.9% | 5.6% | 23.8µM* | -0.7
Cc1cccc2sc(N(CCCN(C)C)C(=O)c3ccc4ncsc4c3)nc12 | -1.7% | -0.2% | 6.4% | -6.0% | -4.6
CCOC(=O)C(=Cc1ccccc1)C(=O)OCC | 1.0% | x | 10µM* | x | x
CCOC(=O)C(C)Sc1nc(=O)n2cc(C)ccc2n1 (centres undefined) | -27.0% | 5.1% | 5.2% | -2.2% | 2.9
CCOc1ccc2nc(NC(=O)Cc3cccs3)sc2c1 | -11.1% | 11.2% | -1.8% | 29.9µM* | -7.5
COc1cccc(N=Nc2c(=O)[nH]n3c(=O)c4c([nH]c23)CCC4)c1 | -14.4% | 0.4% | -13.2% | 29.9µM* | 3.3
Cc1oc(=O)oc1COC(=O)[C@@H]1N2C(=O)[C@@H](NC(=O)[C@H](N)c3ccccc3)[C@H]2SC1(C)C | x | x | x | x | 1.3
O=C(c1ccc(N2CCCCCC2)c([N+](=O)[O-])c1)N1CCc2ccccc21 | -0.5% | x | x | x | x
N#Cc1c(N)sc(=S)c2c1CCCCC2 | u | 31.8% | u | 21.2µM* | u
Cc1nc2c(nnn2Cc2ccccc2)c(=O)[nH]1 | -7.4% | u | u | 4.74µM* | -3.6
SMILES | GCN5L2 inh | GLS inh | VDR inh | PLK1 PBD block | PI4K2A inh
CC1=C(\C=C/C(C)=C/C=C\C(C)=C\C(=O)O)C(C)(C)CCC1 | -2.5%[21.4 µM] | x | 17.8µM* | x | x
CC(=O)CC[C@H]1CC[C@]2(CCCN(Cc3nccn3C)C2)O1 | x | x | x | x | 2.9
CCCCCCCCN1CN2Cc3ccccc3C2CS1(=O)=O (centres undefined) | x | x | x | x | 4.5
Cc1ccc(S(=O)(=O)n2nc(OC(=O)c3c(-c4ccccc4Cl)noc3C)cc2N)cc1 | -10.3% | u | -21.3% | 2.67µM* | 20.6
CCOC(=O)c1c(NC(=O)c2ccccc2C)sc2c1CCCC2 | -21.3% | -3.6% | 79.4µM* | x | -0.2
C#CCNC(=O)C[C@H]1C(=O)N(CCc2ccc(Cl)cc2)C2=CCCC[C@@]21C(=O)OCC | x | x | x | x | -0.4
O=C(Nc1ccccc1Cl)C(Cl)C(=O)c1ccccc1 (centres undefined) | -3.6% | u | -10.8% | 1.68µM* | -4.1
COC(=O)C1CN(Cc2ccc(C)cc2)CCS(=O)(=O)N1Cc1cn(Cc2ccc(Cl)cc2)nn1 (centres undefined) | x | x | x | x | 0.6
CC(NCc1ccco1)C(=O)N1CCOCC1 (centres undefined) | x | x | x | x | 4.2
CN(CCO)c1cccc2c1S(=O)(=O)N(Cc1cn(Cc3ccccc3C(F)(F)F)nn1)Cc1ccccc1O2 | x | x | x | x | -3.5
O=S(=O)(/C=C/C=C/S(=O)(=O)c1ccccc1)c1ccccc1 | x | 8.2% | u | 2.67µM* | 6.8
Cc1ccc(/C=C2/C(=O)C3(C)CCC2C3(C)C)cc1 (centres undefined) | 0.4% | -0.2% | -5.4% | x | x
Cc1nc(Cl)c2c(n1)NC1=C(O2)C(=O)CCC1 | -13.7% | -14.3% | 4.4% | 21.2µM* | -14.3
CC[C@@H](CCC1CCCCC1)CN(c1ccccc1)S(C)(=O)=O | x | x | x | x | -2.8
O=C(N/N=C/c1ccc(-c2cccc(C(F)(F)F)c2)o1)c1cccc(F)c1 | -3.0% | 0.7% | 27.4% | -1.3% | -0.6
CCOC(=O)c1c(C)oc2c1c1c(c3ccccc32)OCN(CCCC(=O)O)C1 | u | 28.8% | 89.1µM* | 10.6µM* | -5.8
COc1cccc(/C=C2/C(=O)NN(c3ccc(C)c(C)c3)C2=O)c1 | -5.7% | 8.4% | 79.4µM* | 5.97µM* | -7.0
CCOc1cc(/C=C2/C(=O)NN(c3cccc(Cl)c3)C2=O)ccc1O | -6.8% | -4.0% | u | u | u
COC(=O)c1c(NC(=O)C2CCCCC2C(=O)O)sc2c1CCCCC2 (centres undefined) | 1.4% | -1.1% | -14.8% | 23.8µM* | 1.2
COC(=O)[C@]12C[C@H](CC(=O)NCc3cccc4ccccc34)C(=O)N(Cc3ccccc3)C1=C[C@H](COCc1ccccc1)O[C@@H]2C | x | x | x | x | -3.3
CCOC(=O)Cc1csc(N/C(=N/S(=O)(=O)c2ccc(Cl)cc2)c2ccccc2)n1 | -2.9% | 1.7% | u | 21.2µM* | -4.4
CN(C)CCCNc1nc(-c2ccccc2)c2c(c1C#N)CC(C)(C)OC2 | 0.0% | 10.7% | -12.0% | 23.8µM* | -1.9
CCc1ccc(CNC(=O)c2nn(C)c3c2CS(=O)(=O)c2ccccc2-3)cc1 | -7.8% | 3.8% | 1.2% | -12.3% | 1.4
[O-]/[N+](=C\c1ccncc1)c1ccccc1 | -9.5% | 17.2% | 79.4µM* | -11.1% | 2.5
O=C1CCC2(CCC(c3ccccc3)CC2)N1CCCO (centres undefined) | x | x | x | x | -1.2
COC(=O)CSc1nc(SC)nc2c1sc1nc(-c3ccco3)c3c(c12)CC(C)(C)OC3 | x | -22.1% | -4.6% | -11.3% | 4.5
O=C1C=CC(O)(c2cc(=O)c3c(O)cc(O)cc3o2)C=C1 | -4.1% | 18.1% | 31.6µM* | -22.0% | u
